This is part of a sample that, as a whole, favours compounds with a hit. Of some 79,000 tested, about 15% had one in any assay. A number with no mark means an inactive call. Calls of active or inactive are those of the source. Rule as the data show it: active = growth inhibition above about 70%; inactive = the rest.

For 20 compounds, growth inhibition results are on record in PubChem BioAssay (NCI).

Assay [1] in a line: NCI Yeast Anticancer Drug Screen. Data for the rad50 strain (AID 155).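 Also: 0% = growth of vehicle-only cultures of the same strain.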 As to conditions: S. cerevisiae rad50 strain growth inhibition; at 50.0 µM; hits give high values. In outline: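 Inhibition values express reduced yeast growth in compound-treated cultures relative to vehicle-treated controls.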
Assay [2] can be described thus: NCI Yeast Anticancer Drug Screen. Data for the mec2-1 strain (AID 157). As to conditions: S. cerevisiae mec2-1 strain, at 50.0 µM, hits give high values. The method, boiled down: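 Vehicle-treated cultures served as reference for growth inhibition of compound-exposed mec2-1 yeast.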
Assay [3] in a line: NCI Yeast Anticancer Drug Screen. Data for the sgs1 mgt1 strain (AID 161).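 Also: 0% = growth of cultures given vehicle only.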 Conditions: S. cerevisiae sgs1 mgt1 strain, at 50.0 µM, hits give high values. The method, boiled down:
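Read-out: growth inhibition vs vehicle controls. Cells: mutant yeast strain deficient in DNA damage repair.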

Assay [4] is described as follows: NCI Yeast Anticancer Drug Screen. Data for the cln2 rad14 strain (AID 165).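 Also: 0% = growth equal to vehicle treated cultures.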 Conditions: S. cerevisiae cln2 rad14 strain, at 50.0 µM, hits give high values. In outline:
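Each compound was tested on cln2 rad14 yeast. Inhibition of growth was calculated against vehicle-exposed controls.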

A short description of assay [5]: NCI Yeast Anticancer Drug Screen. Data for the bub3 strain (AID 167). Conditions: S. cerevisiae bub3 mutant strain, at 50.0 µM, hits give high values. The method, boiled down: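 Steps: expose the mutant yeast strain to compound; grow alongside vehicle-treated cultures; measure growth; express inhibition against the vehicle cultures.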
A short description of assay [6]: NCI Yeast Anticancer Drug Screen. Data for the mlh1 rad18 strain (AID 175). As to conditions: S. cerevisiae mlh1 rad18 strain growth inhibition; at 50.0 µM; hits give high values. The method, boiled down:
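Vehicle-treated cultures served as the reference for growth inhibition in a yeast strain carrying DNA damage repair alterations exposed to each compound.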

Take `COc1cc(OC)c(NC(=O)Nc2ccc([N+](=O)[O-])cc2OC)cc1Cl`: the growth inhibition in assay [1] is -21.6%; in assay [2], -17.6%; in assay [3] it was -7.15%; in assay [4] it was -49.1%; in assay [5], 1.25%; in assay [6], -7.2%.
For the compound `CC(=O)NNC(=S)/N=C\c1c(O)[nH]c(=O)[nH]c1=O`, the growth inhibition was -23.1% in assay [1]; -30.1% in assay [2]; -15.4% in assay [3]; -0.6% in assay [4]; -4% in assay [5]; -9.85% in assay [6].
Consider `Cc1cccc(C[P+](C/C=C/c2ccccc2)(c2ccccc2)c2ccccc2)c1`, for which the growth inhibition in assay [1] is 98.8% (active); in assay [2], 99.7% (active); in assay [3], 99.7% (active); in assay [4], 99% (active); in assay [5], 99.5% (active); in assay [6], 99.5% (active).
For the compound `C/C=C\COC(=O)C(C)OC(=O)OCC` (stereo not given), the growth inhibition is 14.2% in assay [1]; 11.8% in assay [2]; 4.85% in assay [3]; 5.75% in assay [4]; -0.65% in assay [5]; 0.5% in assay [6].
Consider `CCOC(=O)Nc1cc2c(c(N)n1)N=C(c1ccc(OC)cc1)CN2`, for which the growth inhibition in assay [1] is 33.1%; in assay [2] it was -6.75%; in assay [3], 24.5%; in assay [4], 30%; in assay [5], 21.5%; in assay [6], 11.2%.
On to `C=C1CC/C=C(\C)C(=O)C(O)C2C1CC2(C)C` (stereo not given), for which the growth inhibition in assay [1] is 14.9%; in assay [2], -13.7%; in assay [3] it was 67.2%; in assay [4], 16.4%; in assay [5], 23.9%; in assay [6], 78.8% (active).
Consider `Fc1ccccc1C1CC(c2ccc3ccccc3c2)=Nc2ccccc2S1` (stereo not given), for which the growth inhibition in assay [1] was 30.9%; in assay [2], 12.1%; in assay [3], 18.4%; in assay [4] it was 13.4%; in assay [5], 10.4%; in assay [6], 34.4%.
`CN1CCN(c2ccncc2S(=O)(=O)N2CCN(C)CC2)CC1`: the growth inhibition is -17.2% in assay [1]; -12.7% in assay [2]; 1.2% in assay [3]; -15.4% in assay [4]; -11.4% in assay [5]; -2.5% in assay [6].
Turning to `C[C@@H]1Nc2ccccc2[C@H]1C`, the growth inhibition is -25.6% in assay [1]; -37.5% in assay [2]; -53.1% in assay [3]; 7.75% in assay [4]; -42.6% in assay [5]; -8.1% in assay [6].
For the compound `C=CCNC(=O)N(CCC)CCCC(NC(C)=O)C(=O)NCc1ccccc1` (stereo not given), the growth inhibition in assay [1] is -9.75%; in assay [2], -27.5%; in assay [3], -14.8%; in assay [4], 10.4%; in assay [5], -17.1%; in assay [6], -9.7%.
Turning to `COc1cc2ccc(/C=C/C(=O)c3ccc4c(c3)OCO4)cc2cc1OC`, the growth inhibition in assay [1] is -7.3%; in assay [2], -3.75%; in assay [3], 3.25%; in assay [4], 22.4%; in assay [5], 6.4%; in assay [6], -4.65%.
As to `Cn1c2c(c3ccccc31)=NN1CCN=C1N=2`, the growth inhibition was 11.2% in assay [1]; -2.95% in assay [2]; -0.15% in assay [3]; -28.2% in assay [4]; 17.2% in assay [5]; 4% in assay [6].
`CC(=O)OC(c1ccc2c(c1)OCO2)C(C)(C)C` (stereo not given): the growth inhibition in assay [1] is 17%; in assay [2], 14.9%; in assay [3], -7.3%; in assay [4], -33.5%; in assay [5], 8.7%; in assay [6], 7.9%.
With `Cn1c(=O)c2c(nc(Br)n2CC(=O)c2ccc([N+](=O)[O-])cc2)n(C)c1=O`, the growth inhibition in assay [1] is 24.8%; in assay [2] it was 16.1%; in assay [3], 22.1%; in assay [4] it was 18.9%; in assay [5], 0.55%; in assay [6] it was 27.4%.
For the compound `CCC(C)CC(C)C1=NC(C)(C)CC(C)O1` (stereo not given), the growth inhibition was 3.65% in assay [1]; -6.55% in assay [2]; 0.75% in assay [3]; -16.6% in assay [4]; 0.2% in assay [5]; 8.3% in assay [6].
Take `NS(=O)(=O)c1ncc(C(=O)N2CCN(Cc3ccccc3)CC2)[nH]1`: the growth inhibition in assay [1] was -6.15%; in assay [2], -7.75%; in assay [3] it was 7.2%; in assay [4] it was -11.7%; in assay [5] it was 1.05%; in assay [6], 6.95%.
Turning to `Cc1cccc(Cl)c1NC(=O)Nc1ccc(Cl)cc1C(=O)c1ccccc1`, the growth inhibition in assay [1] was 5.5%; in assay [2], -4.1%; in assay [3], 6.75%; in assay [4], 4.2%; in assay [5], 7.45%; in assay [6], -9.6%.
For the compound `C1CCC(NCCNC2CCCCC2)CC1`, the growth inhibition was 11.8% in assay [1]; -16.9% in assay [2]; 5.5% in assay [3]; 18.6% in assay [4]; -2.8% in assay [5]; 10.3% in assay [6].
Consider `O=[N+]([O-])c1ccccc1C(Nc1nncs1)Nc1nncs1`, for which the growth inhibition in assay [1] was 17.3%; in assay [2], 22.5%; in assay [3], 41.5%; in assay [4], -6.05%; in assay [5], -3.3%; in assay [6], 2.3%.
With `Cc1nc(N)nc2c1CCC(=O)N2`, the growth inhibition in assay [1] is 11.7%; in assay [2], 7.6%; in assay [3], -3.1%; in assay [4], -37.6%; in assay [5], 0.65%; in assay [6], 1.7%.
